Among all 5,500 compounds or so, about 2,000 (36%) were called active. Not shown: some 18% with an inconclusive outcome. Rule as the data show it: active = normalized growth mostly below about 0.91 (no sharp cut-off); inconclusive = no clear call, values can overlap the other calls; inactive = mostly above about 0.92. The list shows a part of the results.
Test: chemical genetic growth profiling, strain panel (AID 1159580);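 also: tested at 20 µM; growth read once vehicle control cultures reached saturation at 30 °C; 1 = growth at the plate median or of vehicle wells; lower values mean less growth of the strain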
Settings: growth OD

Measured: normalized growth

CCOC(=O)NNc1nncc2ccccc12
inactive: S. cerevisiae deletion strains, locus YJR066W, strain TOR1, active compounds read low 0.978 | S. cerevisiae deletion strains, locus YJR075W, strain HOC1, active compounds read low 0.997 | S. cerevisiae deletion strains, locus YKL009W, strain mrt4, active compounds read low 0.986 | S. cerevisiae deletion strains, locus YKL068W, active compounds read low 0.984 | S. cerevisiae deletion strains, locus YKL085W, strain MDH1 (second series), active compounds read low 0.992 | S. cerevisiae deletion strains, locus YKL085W, strain MDH1, active compounds read low 0.992 | S. cerevisiae deletion strains, locus YKL160W, strain elf1, active compounds read low 1.02 | S. cerevisiae deletion strains, locus YKL190W, strain CNB1, active compounds read low 0.998 | S. cerevisiae deletion strains, locus YKR001C, strain vps1, active compounds read low 0.983 | S. cerevisiae deletion strains, locus YKR026C, strain gcn3, active compounds read low 1.02 | S. cerevisiae deletion strains, locus YKR091W, strain srl3, active compounds read low 1 | S. cerevisiae deletion strains, locus YLL001W, strain dnm1, active compounds read low 0.986 | S. cerevisiae deletion strains, locus YLL026W, active compounds read low 1 | S. cerevisiae deletion strains, locus YLL041C, strain sdh2, active compounds read low 1.01 | S. cerevisiae deletion strains, locus YLR027C, strain aat2, active compounds read low 1 | S. cerevisiae deletion strains, locus YLR039C, strain RIC1, active compounds read low 1.03 | S. cerevisiae deletion strains, locus YLR058C, strain SHM2, active compounds read low 0.992 | S. cerevisiae deletion strains, locus YLR102C, strain apc9, active compounds read low 0.979 | S. cerevisiae deletion strains, locus YLR113W, strain HOG1, active compounds read low 0.967 | S. cerevisiae deletion strains, locus YLR221C, strain rsa3, active compounds read low 0.976 | S. cerevisiae deletion strains, locus YLR258W, strain gsy2, active compounds read low 1.04 | S. cerevisiae deletion strains, locus YLR262C, strain YPT6 (second series), active compounds read low 1.01 | S. cerevisiae deletion strains, locus YLR262C, strain YPT6, active compounds read low 1.02 | S. cerevisiae deletion strains, locus YLR268W, strain sec22, active compounds read low 0.968 | S. cerevisiae deletion strains, locus YLR320W, strain mms22, active compounds read low 0.92 | S. cerevisiae deletion strains, locus YLR330W, strain CHS5, active compounds read low 0.992 | S. cerevisiae deletion strains, locus YLR342W, strain FKS1 (second series), active compounds read low 0.973 | S. cerevisiae deletion strains, locus YLR342W, strain FKS1, active compounds read low 1.03 | S. cerevisiae deletion strains, locus YLR357W, strain rsc2, active compounds read low 1.06 | S. cerevisiae deletion strains, locus YLR370C, strain arc18, active compounds read low 1.02 | S. cerevisiae deletion strains, locus YLR371W, strain rom2, active compounds read low 0.977 | S. cerevisiae deletion strains, locus YLR384C, strain iki3, active compounds read low 0.989 | S. cerevisiae deletion strains, locus YLR418C, strain cdc73, active compounds read low 0.957 | S. cerevisiae deletion strains, locus YML016C, strain PPZ1, active compounds read low 0.991 | S. cerevisiae deletion strains, locus YML032C, strain rad52, active compounds read low 0.97 | S. cerevisiae deletion strains, locus YML120C, strain ndi1, active compounds read low 0.992 | S. cerevisiae deletion strains, locus YML124C, strain tub3, active compounds read low 0.983 | S. cerevisiae deletion strains, locus YMR058W, strain fet3, active compounds read low 1.01 | S. cerevisiae deletion strains, locus YMR078C, strain ctf18, active compounds read low 0.983 | S. cerevisiae deletion strains, locus YMR125W, strain sto1, active compounds read low 1.03 | S. cerevisiae deletion strains, locus YMR129W, active compounds read low 0.988 | S. cerevisiae deletion strains, locus YMR205C, strain PFK2, active compounds read low 0.993 | S. cerevisiae deletion strains, locus YMR223W, strain ubp8, active compounds read low 0.972 | S. cerevisiae deletion strains, locus YMR231W, strain pep5, active compounds read low 0.997 | S. cerevisiae deletion strains, locus YMR307W, strain GAS1, active compounds read low 0.972 | S. cerevisiae deletion strains, locus YNL067W, strain RPL9B, active compounds read low 1.01 | S. cerevisiae deletion strains, locus YNL071W, strain lat1, active compounds read low 1.01 | S. cerevisiae deletion strains, locus YNL128W, strain TEP1, active compounds read low 0.967 | S. cerevisiae deletion strains, locus YNL183C, strain NPR1, active compounds read low 0.934 | S. cerevisiae deletion strains, locus YNL209W, strain ssb2, active compounds read low 1.01 | S. cerevisiae deletion strains, locus YNL233W, strain BNI4, active compounds read low 0.998 | S. cerevisiae deletion strains, locus YNL248C, strain rpa49, active compounds read low 1.06 | S. cerevisiae deletion strains, locus YNL250W, strain rad50, active compounds read low 0.995 | S. cerevisiae deletion strains, locus YNL271C, strain bni1, active compounds read low 0.973 | S. cerevisiae deletion strains, locus YNL298W, strain CLA4, active compounds read low 0.985 | S. cerevisiae deletion strains, locus YNL307C, strain MCK1, active compounds read low 0.977 | S. cerevisiae deletion strains, locus YNL322C, strain KRE1 (second series), active compounds read low 1.05 | S. cerevisiae deletion strains, locus YNL322C, strain KRE1, active compounds read low 0.998 | S. cerevisiae deletion strains, locus YNR049C, strain mso1, active compounds read low 1 | S. cerevisiae deletion strains, locus YNR052C, strain pop2, active compounds read low 0.966 | S. cerevisiae deletion strains, locus YOL006C, strain TOP1, active compounds read low 1.02 | S. cerevisiae deletion strains, locus YOL012C, strain htz1 1.25 | S. cerevisiae deletion strains, locus YOL147C, strain pex11, active compounds read low 0.98 | S. cerevisiae deletion strains, locus YOR001W, strain rrp6, active compounds read low 0.97 | S. cerevisiae deletion strains, locus YOR061W, strain CKA2, active compounds read low 0.986 | S. cerevisiae deletion strains, locus YOR069W, strain VPS5, active compounds read low 0.986 | S. cerevisiae deletion strains, locus YOR070C, strain gyp1, active compounds read low 1.01 | S. cerevisiae deletion strains, locus YOR080W, strain dia2, active compounds read low 1.02 | S. cerevisiae deletion strains, locus YOR083W, strain WHI5, active compounds read low 0.99 | S. cerevisiae deletion strains, locus YOR106W, strain vam3, active compounds read low 1.05 | S. cerevisiae deletion strains, locus YOR136W, strain idh2, active compounds read low 0.981 | S. cerevisiae deletion strains, locus YOR144C, strain elg1, active compounds read low 0.983 | S. cerevisiae deletion strains, locus YOR184W, strain ser1, active compounds read low 0.98 | S. cerevisiae deletion strains, locus YOR231W, strain MKK1, active compounds read low 0.952 | S. cerevisiae deletion strains, locus YOR265W, strain rbl2, active compounds read low 0.992 | S. cerevisiae deletion strains, locus YOR270C, strain vph1, active compounds read low 1.06 | S. cerevisiae deletion strains, locus YOR290C, strain snf2, active compounds read low 1.05 | S. cerevisiae deletion strains, locus YOR316C, strain cot1, active compounds read low 0.976 | S. cerevisiae deletion strains, locus YPL051W, strain arl3, active compounds read low 1.02 | S. cerevisiae deletion strains, locus YPL055C, strain LGE1, active compounds read low 1.04 | S. cerevisiae deletion strains, locus YPL078C, strain atp4, active compounds read low 1.07 | S. cerevisiae deletion strains, locus YPL106C, strain sse1, active compounds read low 1.04 | S. cerevisiae deletion strains, locus YPL240C, strain hsp82, active compounds read low 1.01 | S. cerevisiae deletion strains, locus YPL241C, strain CIN2, active compounds read low 0.993 | S. cerevisiae deletion strains, locus YPL256C, strain CLN2, active compounds read low 0.955 | S. cerevisiae deletion strains, locus YPR119W, strain clb2, active compounds read low 0.975 | S. cerevisiae deletion strains, locus YPR141C, strain kar3, active compounds read low 0.973 | S. cerevisiae deletion strains, locus YPR163C, strain tif3, active compounds read low 0.969 | S. cerevisiae deletion strains, locus YPR167C, strain met16, active compounds read low 0.975 | S. cerevisiae deletion strains, strain wtn01, active compounds read low 1.01 | S. cerevisiae strains, strain wild type, active compounds read low 1
